Reference: PubChem BioAssay (Tox21)
Results filed as inconclusive are left out. Activity calls are given as the source filed them. Unless noted, calls follow the shape of the dose curve; as a rule, active = well fitted curve in the direction sought with a large enough effect in the repeat runs; inconclusive = weak or mixed curves; inactive = no such curve, though single readings can be large; an effect the other way counts as inactive or inconclusive.

Assays:
[1] = A CellTox Green Cytotoxicity Assay to monitor cytotoxicity in HepG2 cells - 8 hour (AID 1224890); also: nearly all actives have a fitted effect of over 45% in size
How it was run: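 HepG2, 600 cells/well premixed w/ CellTox Green; 5 h settle, 37 C/5% CO2; pintool cpd add (DMSO); 37 C, 40 h; fluorescence read at 0, 8, 16, 24, 32, 40 h.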

[2] = qHTS assay to identify small molecule antagonists of the estrogen receptor alpha (ER-alpha) signaling pathway using the BG1 cell line in the presence of 0.1 nM 17-beta-estradiol - cell viability counter screen (AID 1259241); also: nearly all actives have a fitted effect of over 40% in size; also: potency is read from the fitted curve at half-maximal effect
How it was run: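 The cell line endogenously expresses full-length ER-alpha and carries four EREs driving luciferase. Cells are cultured 5 days hormone-free, treated 22 hr with compounds and 0.1 nM estradiol, then viability is read by fluorescence.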

[3] = qHTS assay to identify small molecule antagonists of the androgen receptor (AR) signaling pathway using the MDA cell line in the presence of 0.5 nM R1881 - cell viability counter screen (AID 1259242); also: nearly all actives have a fitted effect of over 45% in size
How it was run: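 Live-cell protease fluorescence, CellTiter-Fluor, 30 min at 37C. Cells: MDA-kb2, 3,000/well, preincubated 5 hr. Compounds plus 0.5 nM R1881 final, 16 hr, 37C, 0% CO2.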

[4] = qHTS assay to identify small molecule HDAC inhibitors (AID 1259364);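 also: wild-type HCT-116 cells with endogenous class I/II HDAC activity; top concentration of the series differs between compounds; nearly all actives have a fitted effect of over 45% in size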
How it was run: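 HCT-116 (wild type), 1,500 cells/well, overnight; compound 2 hr 37C 5% CO2; HDAC-Glo I/II reagent 30 min RT; luminescence readout.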

[5] = qHTS assay to identify small molecule HDAC inhibitors - cell viability counter screen (AID 1259365); also: series mostly up to about 92 µM; nearly all actives have a fitted effect of over 50% in size
How it was run: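 Viability readout: CellTiter-Glo luminescence. Wild-type HCT-116 cells, 2hr compound treatment following overnight attachment at 37 C.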

[6] = qHTS assay to identify small molecule agonists of the sonic hedgehog signaling (Shh) pathway - cell viability counter screen (AID 1259366); also: nearly all actives have a fitted effect of over 50% in size; also: potency is read from the fitted curve at half-maximal effect
How it was run: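 Viability measured fluorometrically (CellTiter-Fluor, 1hr, 37C) in 3T3 Gli1-Luc reporter cells after 23hr compound exposure within a 24hr incubation at 37C/5% CO2.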

[7] = qHTS assay to identify small molecule antagonists of the sonic hedgehog signaling (Shh) pathway - cell viability counter screen (AID 1259367); also: nearly all actives have a fitted effect of over 55% in size; also: potency is read from the fitted curve at half-maximal effect
How it was run: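 Cytotoxicity was assessed in parallel with Shh reporter activity by measuring live-cell protease fluorescence (CellTiter-Fluor) in NIH/3T3 cells stably carrying Gli1-Luc, treated with compound under conditioned medium stimulation for 23 hr plus 1 hr reagent incubation.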

[8] = qHTS assay to identify small molecule agonists of the sonic hedgehog signaling (Shh) pathway (AID 1259368; calls by dose curve;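 also: NIH/3T3-derived 3T3Gli1-Luc cells carrying a stable Gli1-driven firefly luciferase reporter; series mostly up to about 92 µM; nearly all actives have a fitted effect of over 15% in size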)
How it was run: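 Read-out: firefly luciferase luminescence from a Gli1 response element reporter stably integrated in NIH/3T3-derived 3T3Gli1-Luc cells, measured 30 min at room temperature after reagent addition. Compound exposure lasted 24 hr at 37 C, 5% CO2.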

[9] = qHTS assay to identify small molecule agonists of the androgen receptor (AR) signaling pathway in the presence of an antagonist - cell viability counter screen (AID 1259379); also: nearly all actives have a fitted effect of over 25% in size; also: potency is read from the fitted curve at half-maximal effect;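 as to activity change, negative = cytotoxicity: MDA-kb2 human breast cancer cells carrying an MMTV luciferase reporter; series mostly up to about 92 µM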
How it was run: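 Viability counter screen: CellTiter-Fluor fluorescence, measured in the same wells as the luciferase read-out. MDA-kb2 cells, 3,000/well, with nilutamide at 3.0uM final and compounds at 15 concentrations, 16 hr at 37C, 0% CO2.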

[10] = qHTS assay to identify small molecule agonists of the estrogen receptor beta (ER-beta) signaling pathway - cell viability counter screen (AID 1259380); also: nearly all actives have a fitted effect of over 30% in size
How it was run: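 Luminescence read-out (CellTiter-Glo, 30 min, room temp) taken in the same wells as the beta-lactamase reporter assay; ER-beta-UAS-bla HEK293T cells exposed to DMSO-dissolved compounds for 16 hr at 37C in 2% charcoal-stripped FBS medium.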

[11] = qHTS assay to identify small molecule antagonists of the estrogen receptor beta (ER-beta) signaling pathway - cell viability counter screen (AID 1259382); also: series mostly up to about 92 µM; nearly all actives have a fitted effect of over 55% in size
How it was run: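 Luminescent ATP read-out (CellTiter-Glo, 30 min, RT) taken in the same wells as the bla reporter assay. HEK293T ER-beta-UAS-bla cells in 2% charcoal-stripped FBS were exposed to compounds with 1nM E2 for 16 hr at 37C.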

[12] = qHTS assay to identify small molecule agonists or antagonists of the thyroid stimulating hormone receptor (TSHR) signaling pathway - wild type cell line counter screen (AID 1259384; calls by dose curve)
How it was run: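 Wild-type HEK293 cells were plated 18 h at 37 C/5% CO2, pin-dosed with compound plus Ro20-1724 medium, held 30 min at room temperature, then given cAMP-d2 and anti-cAMP-cryptate; fluorescence was read after 1 h. Fifteen concentrations, triplicate.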

[13] = qHTS assay to identify small molecule antagonists of the sonic hedgehog signaling (Shh) pathway (AID 1259369; calls by dose curve; also: nearly all actives have a fitted effect of over 45% in size)
How it was run: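 Luminescence readout: firefly Luc under Gli1 response element in 3T3Gli1-Luc cells (NIH/3T3 clone). Antagonist mode, stimulation by conditioned medium; compound exposure 24hr at 37 C, 5% CO2.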

[14] = biological target: Estrogen receptor beta (Homo sapiens) (UniProt Q92731); test: qHTS assay to identify small molecule agonists of the estrogen receptor beta (ER-beta) signaling pathway (AID 1259377; active = well fitted activation curve with a large enough effect in the signal ratio in the repeat runs, not every such curve was filed as active; the % refers to the signal ratio; also: potency is read from the fitted curve at half-maximal effect)
Sequence of Estrogen receptor beta (Homo sapiens) (Q92731 whole entry, looked up): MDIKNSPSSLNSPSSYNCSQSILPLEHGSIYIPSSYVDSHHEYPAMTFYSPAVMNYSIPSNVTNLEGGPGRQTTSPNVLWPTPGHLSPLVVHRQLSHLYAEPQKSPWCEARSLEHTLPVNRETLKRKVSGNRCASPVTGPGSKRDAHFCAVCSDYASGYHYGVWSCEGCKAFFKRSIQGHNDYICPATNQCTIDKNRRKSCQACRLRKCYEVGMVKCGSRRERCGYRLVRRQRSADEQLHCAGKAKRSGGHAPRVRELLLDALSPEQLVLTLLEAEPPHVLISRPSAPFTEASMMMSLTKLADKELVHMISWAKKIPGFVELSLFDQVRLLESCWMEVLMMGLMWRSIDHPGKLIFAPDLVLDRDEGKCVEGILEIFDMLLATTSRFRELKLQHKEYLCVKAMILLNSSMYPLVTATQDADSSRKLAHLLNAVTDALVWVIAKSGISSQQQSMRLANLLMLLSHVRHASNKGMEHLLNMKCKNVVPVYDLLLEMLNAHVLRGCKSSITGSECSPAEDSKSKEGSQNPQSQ
How it was run: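 A UAS-controlled beta-lactamase reporter in ER-beta-UAS-bla HEK293T cells reports receptor activation. Compounds act for 16 hr at 37C in 2% charcoal-stripped serum, and a FRET substrate is read by fluorescence after 2 hours.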

[15] = biological target: Estrogen receptor beta (Homo sapiens) (UniProt Q92731); test: qHTS assay to identify small molecule antagonists of the estrogen receptor beta (ER-beta) signaling pathway (AID 1259378; active = well fitted inhibition curve with a large enough effect in the signal ratio in the repeat runs, not every such curve was filed as active; the % refers to the signal ratio)
How it was run: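 ER-beta-UAS-bla HEK293T (GripTite) cells in 2% charcoal-stripped FBS medium were preincubated 6 hr at 37C, dosed with compound, then stimulated with 1 nM E2 (final) for 16 hr; beta-lactamase reporter read by B/G FRET fluorescence after 2 hr substrate loading.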

[16] = biological target: Estrogen receptor (Homo sapiens) (UniProt P03372); test: qHTS assay to identify small molecule antagonists of the estrogen receptor alpha (ER-alpha) signaling pathway using the BG1 cell line in the presence of 0.1 nM 17-beta-estradiol (AID 1259244); also: nearly all actives have a fitted effect of over 50% in size
Sequence of Estrogen receptor (Homo sapiens) (P03372 whole entry, looked up): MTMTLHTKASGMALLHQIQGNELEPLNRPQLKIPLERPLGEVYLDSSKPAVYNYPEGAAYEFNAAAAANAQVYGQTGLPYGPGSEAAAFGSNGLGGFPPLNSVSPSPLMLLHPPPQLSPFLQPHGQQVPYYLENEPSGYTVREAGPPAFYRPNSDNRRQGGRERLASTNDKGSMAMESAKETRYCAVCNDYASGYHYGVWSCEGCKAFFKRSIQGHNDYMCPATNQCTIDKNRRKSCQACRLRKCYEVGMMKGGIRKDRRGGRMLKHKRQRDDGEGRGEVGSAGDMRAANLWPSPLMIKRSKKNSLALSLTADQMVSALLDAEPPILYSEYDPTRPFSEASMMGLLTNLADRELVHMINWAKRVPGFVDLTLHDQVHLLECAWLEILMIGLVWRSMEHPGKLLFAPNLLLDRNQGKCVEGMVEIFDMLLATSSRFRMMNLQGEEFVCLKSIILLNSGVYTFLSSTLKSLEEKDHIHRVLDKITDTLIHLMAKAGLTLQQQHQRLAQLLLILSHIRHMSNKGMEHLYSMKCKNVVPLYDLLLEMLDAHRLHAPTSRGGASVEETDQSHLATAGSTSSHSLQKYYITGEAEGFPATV
How it was run: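 Luminescence after ONE-Glo (30 min, room temperature) measured ERE-luciferase activity in VM7Luc4E2 cells treated 22 h with compound and 0.1 nM final 17beta-estradiol as stimulator.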

[17] = biological target: Estrogen receptor (Homo sapiens) (UniProt P03372); test: qHTS assay to identify small molecule agonists of the estrogen receptor alpha (ER-alpha) signaling pathway in the presence of an antagonist (AID 1259383; calls by dose curve; also: top concentration of the series differs between compounds; nearly all actives have a fitted effect of over 15% in size)
How it was run: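 Luciferase luminescence (ONE-Glo, 30min at room temperature) measured in VM7Luc4E2 cells after 22hr compound exposure at 15 concentrations, with 10.0nM ICI-182,780 final present; cells express endogenous ER-alpha and carry four EREs upstream of luciferase.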

[18] = biological target: Androgen receptor (Homo sapiens) (UniProt P10275); test: qHTS assay to identify small molecule antagonists of the androgen receptor (AR) signaling pathway using the MDA cell line in the presence of 0.5 nM R1881 (AID 1259243); also: nearly all actives have a fitted effect of over 50% in size
Sequence of Androgen receptor (Homo sapiens) (P10275 whole entry, looked up): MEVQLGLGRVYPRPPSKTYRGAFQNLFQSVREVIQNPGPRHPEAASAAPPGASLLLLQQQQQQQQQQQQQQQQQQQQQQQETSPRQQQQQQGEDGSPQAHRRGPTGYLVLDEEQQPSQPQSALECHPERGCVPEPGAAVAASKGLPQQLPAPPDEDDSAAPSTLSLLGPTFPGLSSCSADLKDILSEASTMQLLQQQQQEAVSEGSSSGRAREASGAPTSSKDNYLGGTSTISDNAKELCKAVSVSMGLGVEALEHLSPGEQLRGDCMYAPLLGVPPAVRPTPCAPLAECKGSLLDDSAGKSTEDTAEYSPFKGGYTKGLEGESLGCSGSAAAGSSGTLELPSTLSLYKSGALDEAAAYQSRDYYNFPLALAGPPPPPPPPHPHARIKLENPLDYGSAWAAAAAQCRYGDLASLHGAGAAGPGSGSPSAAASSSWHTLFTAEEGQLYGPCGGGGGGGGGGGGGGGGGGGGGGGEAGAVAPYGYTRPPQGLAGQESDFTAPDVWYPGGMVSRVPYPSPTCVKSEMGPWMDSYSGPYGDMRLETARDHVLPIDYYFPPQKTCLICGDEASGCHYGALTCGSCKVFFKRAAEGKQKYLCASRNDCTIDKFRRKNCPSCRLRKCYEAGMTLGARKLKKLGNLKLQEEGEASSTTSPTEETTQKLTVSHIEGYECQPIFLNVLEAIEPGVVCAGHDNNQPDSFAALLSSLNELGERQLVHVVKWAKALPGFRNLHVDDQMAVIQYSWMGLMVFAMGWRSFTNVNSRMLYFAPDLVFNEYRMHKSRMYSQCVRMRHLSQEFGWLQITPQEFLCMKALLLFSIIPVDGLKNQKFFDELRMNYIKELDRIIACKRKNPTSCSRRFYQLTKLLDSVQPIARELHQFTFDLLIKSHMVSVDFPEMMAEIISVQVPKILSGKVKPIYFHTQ
How it was run: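 MDA-kb2, MMTV-luc (AR/GR elements); 3,000 cells/well; cpd + 0.5 nM R1881 final; 16 hr 37C, 0% CO2; ONE-Glo 30 min RT; luminescence.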

[19] = qHTS assay to identify small molecule phospholipidosis (PLD) inducers (AID 1259344; active = well fitted curve in the direction sought with a large enough effect; an effect the other way counts as inactive or inconclusive)
How it was run: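 Cells (HepG2, 900 per well) attach for 4 h, receive LipidTOX Red and compound together, incubate 24 h at 37 C, are fixed 30 min with paraformaldehyde/Hoechst, then imaged at one site per well.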
% is scaled to controls: 0 for no effect and ±100 for the full control effect.

Brc1ccc(-c2ccccc2)cc1
inactive: outcome [1] | Potency [2] | outcome [3] | Potency [4] | outcome [5] | Potency [6] | Potency [7] | outcome [8] | Potency [9] | Potency [10] | outcome [11] | outcome [12]

CC(COC(C)(C)C)OCCCO (stereo unspecified)
inactive: outcome [1] | Potency [2] | outcome [3] | Potency [4] | outcome [5] | Potency [6] | Potency [7] | outcome [8] | Potency [13] | Potency [14] | outcome [15] | Potency [9] | Potency [10] | outcome [11] | outcome [12]

NCCN1CCOCC1
inactive: outcome [1] | Potency [2] | outcome [3] | Potency [4] | outcome [5] | Potency [6] | Potency [7] | outcome [8] | Potency [14] | outcome [15] | Potency [9] | Potency [10] | outcome [11] | outcome [12]

COc1ccc(Br)c(C)c1
inactive: outcome [1] | Potency [2] | outcome [3] | Potency [4] | outcome [5] | Potency [6] | Potency [7] | outcome [8] | Potency [13] | Potency [9] | Potency [10] | outcome [11] | outcome [12]

CC(=O)Nc1cccc(C)c1
inactive: outcome [1] | Potency [2] | outcome [3] | Potency [4] | outcome [5] | Potency [6] | Potency [7] | outcome [8] | Potency [13] | Potency [9] | outcome [11] | outcome [12]

CCCC/C=C\CCCCCCCCCC=O
inactive: outcome [1] | Potency [2] | outcome [3] | Potency [4] | outcome [5] | Potency [6] | Potency [7] | outcome [8] | Potency [13] | Potency [14] | outcome [15] | Potency [9] | Potency [10] | outcome [11] | outcome [12]

C=CC(OCC)OCC
inactive: outcome [1] | Potency [2] | outcome [3] | Potency [4] | outcome [5] | Potency [6] | Potency [7] | outcome [8] | Potency [14] | outcome [15] | Potency [9] | Potency [10] | outcome [11]

c1ccc2c(c1)ccc1c3ccccc3ccc21
inactive: outcome [1] | Potency [2] | outcome [3] | outcome [5] | Potency [6] | Potency [7] | outcome [8] | Potency [13] | Potency [14] | outcome [15] | Potency [9] | Potency [10] | outcome [11] | outcome [12]

C[Si](C)=O
inactive: cytotoxicity increase [1] -1.81% [at 6.97 µM] | activity change, negative = cytotoxicity [2] -11.4% [at 8.39 µM] | viability change, negative = cytotoxic [3] 2.02% [at 8.39 µM] | activity change, negative = inhibition [4] 1.64% [at 8.39 µM] | activity change, negative = cytotoxicity [5] 2.53% [at 8.39 µM] | viability change, negative = cytotoxic [6] -1.38% [at 8.39 µM] | viability change, negative = cytotoxic [7] 0.12% [at 8.39 µM] | activity change [8] 0.132% [at 8.39 µM] | activity change, negative = inhibition [13] 4.44% [at 8.39 µM] | activity change, negative = cytotoxicity [9] -1.72% [at 8.39 µM] | activity change, negative = cytotoxicity [10] 5.93% [at 8.39 µM] | activity change, negative = cytotoxicity [11] 0.879% [at 8.39 µM] | cAMP activity change [12] -4.18% [at 8.39 µM]

Nc1ccc([N+](=O)[O-])c(N)c1
inactive: outcome [1] | Potency [16] | Potency [4] | outcome [5] | outcome [8] | Potency [13] | Potency [10] | outcome [11] | outcome [17] | outcome [12]
active: Potency [2] 53.1 µM | Potency [6] 29.9 µM | Potency [7] 33.5 µM | Potency [9] 29.9 µM

CC(C)(C)OC(=O)c1ccc(O)cc1
inactive: outcome [1] | Potency [2] | outcome [3] | outcome [5] | Potency [6] | Potency [7] | outcome [8] | Potency [9] | Potency [10] | outcome [11] | outcome [12]

COC(=O)C1CC(=O)C(C(=O)OC)CC1=O (stereo unspecified)
inactive: cytotoxicity increase [1] -5.53% [at 6.97 µM] | activity change, negative = cytotoxicity [2] 7.13% [at 8.39 µM] | viability change, negative = cytotoxic [3] 1.05% [at 8.39 µM] | activity change, negative = inhibition [4] -0.18% [at 8.39 µM] | activity change, negative = cytotoxicity [5] 0.106% [at 8.39 µM] | viability change, negative = cytotoxic [6] 11.2% [at 8.39 µM] | viability change, negative = cytotoxic [7] 1.71% [at 8.39 µM] | activity change [8] -2.11% [at 8.39 µM] | activity change, negative = inhibition [13] 0.93% [at 8.39 µM] | activity change, negative = cytotoxicity [9] 2.46% [at 8.39 µM] | activity change, negative = cytotoxicity [10] -5.74% [at 8.39 µM] | activity change, negative = cytotoxicity [11] 5.88% [at 8.39 µM] | cAMP activity change [12] 2.64% [at 8.39 µM]

O=C(c1ccc(O)cc1)c1ccc(O)c(O)c1O
inactive: outcome [1] | outcome [3] | outcome [5] | outcome [8] | Potency [10] | outcome [11]
active: Potency [6] 30.8 µM | Potency [14] 15.4 µM

COc1cc(NS(=O)(=O)c2ccc(N)cc2)nc(OC)n1
inactive: Potency [2] | outcome [3] | Potency [18] | Potency [16] | outcome [19] | Potency [4] | outcome [5] | Potency [6] | Potency [7] | outcome [8] | Potency [13] | Potency [14] | Potency [9] | Potency [10] | outcome [11]

CCOC(=O)[C@H](CCc1ccccc1)N[C@@H](C)C(=O)N1C(=O)N(C)C[C@H]1C(=O)O
inactive: outcome [1] | outcome [3] | Potency [16] | outcome [19] | Potency [4] | outcome [5] | Potency [6] | Potency [7] | outcome [8] | Potency [14] | outcome [15] | Potency [9] | Potency [10] | outcome [11] | outcome [17] | outcome [12]

CCCCNC1CC(C)(C)NC(C)(C)C1
inactive: outcome [1] | outcome [3] | Potency [16] | Potency [4] | outcome [5] | Potency [6] | Potency [7] | outcome [8] | Potency [13] | Potency [14] | outcome [15] | Potency [10] | outcome [11] | outcome [17] | outcome [12]

CCCCCCOc1ccccc1C(N)=O
inactive: outcome [1] | outcome [3] | outcome [19] | outcome [5] | Potency [6] | Potency [7] | outcome [8] | Potency [14] | outcome [15] | Potency [10] | outcome [11] | outcome [12]

CC(CC=O)CCCC(C)(C)O (stereo unspecified)
inactive: Potency [2] | outcome [3] | Potency [18] | Potency [16] | outcome [19] | Potency [4] | outcome [5] | Potency [6] | Potency [7] | outcome [8] | Potency [13] | Potency [9] | Potency [10] | outcome [11] | outcome [17] | outcome [12]
